Most compounds without a hit are left out; they make up all but 12% or so of the library.
PLK1 PBD block – inhibitors of human PLK1 polo-box domain binding; P53350; Plk1 PBD binding of FITC phosphopeptide, fluorescence polarization; Potency, µM, for the others: max response, negative = inhibition, usual class: inhibitors; actives 2.8% (n = 360,000); AID 720504; note: potency is the fitted concentration of half-maximal effect; series mostly up to about 57 µM; % is set by controls: 0 for no effect and ±100 for the full control effect; nearly all actives have a fitted effect of over 65% in size
BAZ2B block – inhibitors of human BAZ2B bromodomain | Q9UIF8 | actives 4.4% (n = 360,000) | AlphaScreen BAZ2B-H3K14Ac peptide displacement | Potency, µM (series often up to 114 µM), for inactives: top-dose activity change, negative = inhibition, most hits filed as inhibitors | AID 504333; note: potency is the fitted concentration of half-maximal effect; % is set by controls: 0 for no effect and ±100 for the full control effect; nearly all actives have a fitted effect of over 60% in size
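Complex of BAZ2B and biotin-H3K14Ac (50 nM apiece) forms over 30 min at RT, then faces library compounds up to 110 uM for another 30 min; AlphaScreen beads added, 20 min dark incubation, luminescence read.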
G9a inh – blocks human histone lysine methyltransferase G9a; Q96KQ7; G9a H3K9 monomethylation, AlphaScreen, 2 h; Potency, µM (highest dose often 102 µM), for inactives: top-dose activity, negative = inhibition, hits mostly inhibitors; actives 8.8% (n = 350,000); note: potency is the fitted concentration of half-maximal effect; % is set by controls: 0 for no effect and ±100 for the full control effect; nearly all actives have a fitted effect of over 75% in size
Target sequence (Q96KQ7 913-1193 limits assumed): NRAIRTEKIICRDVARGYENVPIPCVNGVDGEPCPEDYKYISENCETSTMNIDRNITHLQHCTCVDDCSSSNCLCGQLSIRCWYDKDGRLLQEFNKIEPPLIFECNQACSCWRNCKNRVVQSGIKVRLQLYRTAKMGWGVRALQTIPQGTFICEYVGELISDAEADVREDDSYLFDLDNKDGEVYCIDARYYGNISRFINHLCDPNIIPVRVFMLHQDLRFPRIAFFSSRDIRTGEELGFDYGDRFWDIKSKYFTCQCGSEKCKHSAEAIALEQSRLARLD
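AlphaScreen detection with an anti-monomethyl H3K9 antibody quantified product after a 2 h room-temperature reaction containing 500 nM biotinylated H3K9 peptide, 20 µM SAM and 20 nM enzyme, which had been preincubated 15 min with compound.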
HP1b binding inh – HP1-beta chromodomain-methylated histone interaction inhibition | Potency, µM (titrated, usually from 114 µM), for inactives: top-dose activity change, negative = inhibition, most hits filed as inhibitors | AID 540317 | actives 0.56% (n = 390,000) | P83916 | AlphaScreen HP1-beta / biotin-H3K9me3 peptide binding; note: potency is the fitted concentration of half-maximal effect; nearly all actives have a fitted effect of over 70% in size
Target sequence (P83916 whole entry, looked up): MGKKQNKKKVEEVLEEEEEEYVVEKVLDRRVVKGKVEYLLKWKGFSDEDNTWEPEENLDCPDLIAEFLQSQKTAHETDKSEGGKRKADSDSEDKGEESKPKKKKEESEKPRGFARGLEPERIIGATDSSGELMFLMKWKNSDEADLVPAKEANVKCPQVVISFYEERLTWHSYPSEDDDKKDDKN
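HP1-beta protein (50 nM final) preincubated 30 min at room temperature with biotinylated H3(1-18)K9me3 peptide (50 nM) in PBS pH 7.4, 0.01% Tween-20, then compound added for 30 min. AlphaScreen streptavidin donor/nickel chelate acceptor beads (10 ug/mL final), 30 min dark, luminescence read.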
PI5P4K alpha inh – PI5P4K alpha (human) kinase inhibition | PI5P4Kalpha enzyme, ADP-Glo luminescence, 60 min; active compounds read low | P48426 | actives 1.2% (n = 330,000) | max response, % | AID 652105; active = max response of -50% or lower; inconclusive = between -30% and -50%; inactive = -30% or higher; note: value at the top dose of about 77 µM; % is set by controls: 0 for no effect and ±100 for the full control effect
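Quantitative HTS of the MLSMR library against PI5P4Kalpha with substrate. ATP added last at 5 microM final; room temperature, 60 minutes. Remaining ATP depleted, ADP converted and read as luminescence.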
JMJD2A Tudor inh – inhibitors of human JMJD2A Tudor domain; AlphaScreen JMJD2A-Tudor / H3K4me3 peptide binding; Potency, µM (top dose mostly 114 µM), inactives show at the highest dose activity change, negative = inhibition, actives largely listed as inhibitors; actives 4.4% (n = 390,000); O75164; note: potency is the fitted concentration of half-maximal effect; % is set by controls: 0 for no effect and ±100 for the full control effect; nearly all actives have a fitted effect of over 50% in size
Active calls of the source: *; ? = inconclusive; · = not tested or not shown; [ ] = remark or other dose. Unless noted, calls come from the whole dose curve; as a rule, active = well fitted curve in the direction sought with a large enough effect; inconclusive = small, poorly fitted or top-dose-only effect, or another doubt; inactive = no such curve, though single readings can be large; an effect the other way counts as inactive or inconclusive.

SMILES	PLK1 PBD block	BAZ2B block	G9a inh	HP1b binding inh	PI5P4K alpha inh	JMJD2A Tudor inh
O=C(CSc1ncnc2sc3c(c12)CCC3)Nc1ccccc1C(=O)O	-18.5%	-13.6%	11.8%[12.7 µM]	3.2%	-83.7*	-14.0%
Cc1ccc(NC(=O)c2ccccc2)s1	-7.8%	-3.4%	25.1µM*	22.6%	0.0	14.3%
Cc1ccc(NC(=O)CCC(=O)NNS(=O)(=O)c2ccccc2)c(C)c1	6.7µM*	-4.2%[57.1 µM]	50.1µM*	-6.4%	?	-21.9%[11.4 µM]
O=C(Nc1nc2c(s1)CCCC2)Oc1ccccc1	-1.6%	-34.0%	-10.4%[59 µM]	13.3%	-6.2	-4.5%
COC(=O)C1CCN(C(=O)COC(=O)C2CCN(S(=O)(=O)c3ccc(C)c(C)c3)CC2)CC1	-10.8%	8.8%	-2.6%	26.3%	1.5	-17.8%
COc1cccc(C2C3=C(N=c4s/c(=C\c5ccc(OCC(=O)O)cc5)c(=O)n42)c2ccccc2CC3)c1 (centres undefined)	?	50.1µM*	20µM*	-11.0%	?	44.7µM*
CCCCNc1nc(=S)[nH]c2cc(OC)c(OC)cc12	-12.3%	?	-3.2%[12.7 µM]	15.2%	0.0	?
Nc1ccc2nc(SCC(=O)c3ccccc3)sc2c1	-22.1%	?	44.7µM*	10.5%	-8.4	-26.6%
COc1ccccc1Oc1ccc2c(c1)C(=O)N(c1ccc(C)cc1)C2=O	-7.7%	9.7%	·	41.0%	3.2	-4.8%
O=C(Nc1nncs1)c1ccc2c(c1)OCO2	-5.1%	-2.9%	50.1µM*	19.2%	-3.4	2.1%
Oc1cccc(C2c3[nH]c4ccccc4c3CCN2Cc2ccc3c(c2)CCO3)c1 (centres undefined)	-2.0%	44.7µM*	-44.0%	-34.5%	-1.9	56.2µM*
CCOC(=O)C1(CCCc2ccccc2)CCN(Cc2cnn(C)c2)CC1	-0.6%	2.0%	-5.6%	38.4%	3.6	-6.3%
CC1=C(C(=O)Nc2ccccc2)C2(CCCCC2)C(C#N)=C(S)N1	?	-32.0%	7.94µM*	2.0%	-57.6*	-33.6%
COc1cc2c(cc1OC)CN(Cc1cc(OC)c(O)c(OC)c1)CC2	-9.8%	-11.4%	31.6µM*	57.3%	4.3	-2.8%
COc1ccccc1N1CCN(CC(O)COc2cc(C)cc(C)c2)CC1 (centres undefined)	·	?	?	14.6%	·	79.4µM*
C/C(=N\NC(=S)NC(C)C)c1ccccc1OC(F)F	-6.2%	·	4.4%	2.1%	2.7	-20.3%
C/C(=N\NC(=O)Cc1c[nH]c2ccccc12)c1ccc2ccccc2c1	6.3%	?	-27.5%	-29.3%	-52.8*	?
CSC1=C(C#N)C(c2ccccc2Cl)C2=C(N1)c1ccccc1C2=O (centres undefined)	?	-31.1%[57.1 µM]	15.8µM*	?	-2.5	31.6µM*
CCN(Cc1ccccc1)S(=O)(=O)c1ccc(C(=O)Nc2nnc(-c3ccccc3OC)o2)cc1	10.6µM*	14.9%	-14.9%	-23.4%	-25.0	-11.5%[11.4 µM]
CCc1noc(C)c1C(=O)OC(C)C(=O)Nc1ccccc1OC (centres undefined)	-3.8%	-3.4%	4.6%	51.5%	5.9	5.8%
COc1ccc(C2N(c3cc(C)on3)C(=O)C3CCCN32)cc1OC (centres undefined)	-14.6%	?	?	-16.8%	·	20µM*
FC(F)(F)c1cnc(Sc2nnc(-c3cccs3)n2CC2CCCO2)c(Cl)c1 (centres undefined)	0.5%	-27.0%	-35.7%[12.7 µM]	15.4%	·	-8.5%
O=C(C1CCCCC1)N(Cc1cccnc1)c1nc2c(F)cc(F)cc2s1	·	?	-18.1%[59 µM]	36.8%	·	0.6%
O=[N+]([O-])C(/C=C(\Cl)[N+](=O)[O-])=C(N1CCCCC1)N1CCCCC1	13.3%	-18.5%	?	6.9%	5.0	-11.8%
CSc1nc(NCc2ccco2)c2sc3nc(C(C)C)c4c(c3c2n1)CC(C)(C)OC4	-6.4%	-2.8%	?	7.7%	-1.0	-19.8%
SMILES	PLK1 PBD block	BAZ2B block	G9a inh	HP1b binding inh	PI5P4K alpha inh	JMJD2A Tudor inh
COc1ccc(CN2C(=O)N(c3ccccc3)C(=O)C2c2ccccc2)cc1COc1ccc(NC(C)=O)cc1 (centres undefined)	·	·	·	13.2%	·	-28.6%
c1coc(-c2nn3c(-c4ccco4)nnc3s2)c1	-17.3%	?	?	19.9%	-62.1*	?
COc1ccc(O)c(C(=O)/C=C/c2cc3ccccc3o2)c1	-3.9%	11.2µM*	?	3.55µM*	7.2	28.2µM*
COc1ccccc1N1CCN(Cc2c[nH]c3ccccc23)CC1	-2.9%	-17.4%	3.1%	-10.8%	0.0	-25.6%
Cc1cccc(C(=O)NC2CCN(S(=O)(=O)c3ccc(F)cc3)CC2)c1	4.6%	0.9%	·	25.8%	1.1	-8.6%
CC1CC(C)CN(C(=O)C(C)N(C)CC(=O)Nc2ccc(F)cc2)C1 (centres undefined)	2.7%	8.3%	11.0%[12.7 µM]	25.8%	-0.3	0.0%
Cc1sc(N)nc1-c1ccc2c(c1)OCCO2	?	-4.6%	35.5µM*	1.4%	1.6	-26.2%
O=C1N/C(=N/S(=O)(=O)c2ccccc2)S/C1=C/c1cccnc1	-21.4%	2.5%	?	35.6%	-57.0*	-2.8%
C/C(=N\Nc1nc(C(C)(C)C)cs1)c1ccc(O)cc1	?	?	31.6µM*	-22.0%	2.3	?
O=C(Nc1ccc(F)cc1)c1oc2ccccc2c1NC(=O)C1CCCCC1	·	-11.3%	-32.8%[59 µM]	46.5%	·	-8.3%
Cc1ccc(C)c(OCC(=O)Nc2ccc(N3CCOCC3)cc2)c1	-26.9%	?	31.6µM*	-15.5%	10.5	?
CC(C)(C)C1CCc2[nH]nc(C(=O)O)c2C1 (centres undefined)	-10.9%	?	-17.9%[59 µM]	-0.3%	-4.3	?
Cc1ccc(S(=O)(=O)n2nc(C)c(S(=O)(=O)N3CCOCC3)c2C)cc1	0.8%	?	35.5µM*	47.5%	0.8	?
Cn1c(=O)[nH]c(=O)c2c1nc(SCCO)n2CC(O)COc1ccccc1 (centres undefined)	23.8µM*	-25.8%	15.8µM*	?	-16.9	-21.1%
O=C1NC[C@@H](Cc2ccc(O)cc2)N(CCc2cc(C(F)(F)F)cc(C(F)(F)F)c2)C1=O	-14.9%	·	·	·	-68.3*	·
CC(=O)Nc1nonc1-c1nnc(SCc2ccccc2F)n1C	·	-4.7%	2.0%[59 µM]	40.0%	·	13.6%
Fc1ccc(N=C2NN=C(c3cc(F)ccc3F)CS2)cc1	?	?	-11.3%[59 µM]	-21.4%	-13.1	-28.3%
COc1cc(/C=C2\C(=N)N3N=C(S(=O)(=O)CC(C)C)SC3=NC2=O)ccc1OC(=O)c1ccco1	·	-31.9%	-11.4%[59 µM]	·	·	·
CCc1nnc(N/N=C/c2c(C)[nH]c3ccccc23)n1N	-9.3%	44.7µM*	17.8µM*	23.6%	8.3	-30.5%

High-throughput results from PubChem.
